Assay results published in the supplement of paper PMC6555819.

Key:
Assay in all cases: PBM binding z-score (relative to random genomic background probes); higher = stronger binding; sequences stand for … in GC…GCGATTGACAGCGTAGAATGAAGG
[1] = test system: RARb homodimer (NR concentration 270 nM)
Method in brief: (§1)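 Binding buffer was PBS pH 7.4 with 2% milk, 0.02% Triton X-100, 1 mM DTT, 0.2 mg/mL BSA and 0.4 mg/ml salmon testes DNA. In it, ligand-free nuclear receptor dimers were incubated 1 h on custom Agilent 4×180K protein-binding microarrays carrying double-stranded probes. Antibodies against each partner (one per run) detected binding, and z-scores were calculated against random background probes after regression normalization of scanned fluorescence.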

[2] = test system: RARg:RXRa (NR concentration 270 nM, RXRa partner concentration 90 nM)
Method in brief: as §1

[3] = test system: RARg homodimer (NR concentration 270 nM)
Method in brief: as §1

[4] = test system: RXRa DBDmut IVT, anti-RXR (DBD mutation: RXRa K156A/R161A, NR concentration 90 nM)
Method in brief: as §1

[5] = test system: RXRa homodimer (NR concentration 180 nM)
Method in brief: as §1

[6] = test system: THRa:RXRa (NR concentration 90 nM, RXRa partner concentration 90 nM)
Method in brief: as §1

[7] = test system: THRa homodimer (NR concentration 90 nM)
Method in brief: as §1

[8] = test system: VDR homodimer (NR concentration 270 nM)
Method in brief: as §1

Sequence	PBM binding z-score [1]	PBM binding z-score [2]	PBM binding z-score [3]	PBM binding z-score [4]	PBM binding z-score [5]	PBM binding z-score [6]	PBM binding z-score [7]	PBM binding z-score [8]
AGTCAAAGTTCAACTAGGTAACGTAAGATATGCT	3.9	5.82	6.57	4.34	4.89	3	0.196	4.09
GCAGACAGGTGAAACGCAGGTAACCCAGGGTGGC	0.0682	1.01	0.468	-1.51	0.96	1.52	-0.636	-1.22
ATCGAAAGCTCGACGAGGTGAGTATACACCGTTT	-0.193	-0.12	0.303	-0.125	0.189	1.02	0.249	-0.291
GCCGACAGGTGAAACGCAGGTAACTCAGGGTGGC	-0.0352	0.819	0.229	-0.346	0.514	1.35	-0.657	-0.993
GTACCAAGGTGAATAGGTCGTAGATGAGTAGGCG	1.92	2.94	1.61	-0.478	2.18	1.83	0.42	0.204
AGAATGAGGTTATACGTAGATCAGGAAAGAAAGT	0.817	1.68	1.3	1.77	2.25	2.15	0.219	0.894
CCTTACGGGTCACTCCAGGTTATAGCTTCGGAGT	3.13	4.36	4.47	1.65	4.42	4.92	0.616	1.61
CCTCGGAGGACAGGAGGTCAGAGCTGTCCGCTTT	3.17	3.42	3.29	0.04	2.07	2.67	0.822	0.982
TGAATGAGGTAATAAGATCAGGGAACGTTGCAAA	-0.532	0.204	0.306	-1.15	0.365	0.991	-0.205	-0.404
CGTCCAAGGTCAGCATGTCAGTGAAAGCGACGTG	3.99	5.21	6	2.51	4.01	3.54	2.02	0.761
TAGCCTAGGTCAATCAGGGGCCAGTATAGAAAGC	3.1	5.75	4.13	0.358	2.51	3.22	0.496	0.332
ATATGTAGGTTAGCTGGGGCCATTCAGACTAGGC	1.17	0.84	0.74	0.565	0.845	4.13	0.768	0.832
GGAACGCGGGCAAGTTGATAGCAGAGTTTGATGG	-0.349	-0.36	-0.0011	0.0062	-0.242	-0.844	-0.922	-0.495
AGTCAAAGTTCACTAGGTAACTTAAGATTCAGCT	3.53	4.86	5.58	4.13	3.94	2.03	0.269	3.85
CCTCGTAGGACAGAAGGTCAGAGCTGTCCGCTTT	3.4	3.02	3.4	0.251	2.18	1.7	-0.0633	0.412
CCGAGTAGGTTATGGGGAATTCAGGCAACGGTGA	0.783	0.446	0.494	0.287	0.487	0.724	0.701	0.246
ACTTACTGGTCAACGAGGTTATAGCACGCGTATA	1.88	1.72	1.94	1.16	1.85	2.26	1.22	1.71
AGAATTAGGTTAAGATCAGGGAAACAGAATACAT	0.701	1.04	1.09	-0.0806	0.853	1.35	0.656	0.432
ATCTCTAGCTAAAAGTTCAGTGAATCCCGAGGAT	2.38	1.43	1.84	0.736	0.493	0.457	-0.0184	1.64
CCTGCTAGCTCAATGGTCAGCTAAAGCAGCTCGC	0.464	-0.547	-0.75	0.0586	-0.756	-0.535	-0.555	-0.94
TAGCCTAGGTCATTGGGCCAGTTTAGTACGCATC	2.94	3.74	3.68	1.46	2.81	3.03	1	1.46
TCTTGTAGATCAGCTGGTTAAGAAAGCTGGCCAA	-0.771	-0.465	-0.758	0.269	-0.351	-0.515	-1.3	-0.694
CCTATTAGTTGACCATAAGGGCAAGCGAAGCTCG	1.9	0.986	1.05	0.414	0.645	1.75	1.08	0.847
ACAGACAGCTGAGTGAAGGTAACTCAGCTGGACG	-0.758	-0.23	-0.426	-0.997	0.00757	-0.178	-0.586	-0.66
TGTTGTAGATCAAAGGTTAAGAAAGCCGAAGCCT	1.46	2.08	1.36	-0.391	2.85	1.34	-0.597	-0.249
TCATATAGGTAATACAGGTGACAGTCGGCATCTA	0.657	0.874	0.762	1.5	1.08	0.809	0.0912	-0.0475
CCAGGCAGGTGAGAAGGTAACTCAGCCTCGATTA	0.294	0.181	-0.0537	-0.754	0.145	0.198	-0.116	-0.279
CTCGAAAGGTCGGCTGAGGTGAGTATACGGATAA	2.61	3.82	3.8	0.843	3.44	5.13	1.12	0.549
